Consider 6 molecules from PubChem BioAssay (NCATS).

The nature of experiment [1]: P-glycoprotein substrates identified in KB-8-5-11 adenocarcinoma cell line, qHTS therapeutic library screen (AID 1346987). Further: nearly all actives have a fitted effect of over 65% in size. Further: potency means the concentration at half of the fitted maximal effect. A digest of the protocol:
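Compounds are pinned in dose-response onto KB-8-5-11 cells (500 cells/well, colchicine-free medium) and left 72 h at 37 degree C. CellTiter-Glo luminescence then yields AC50 values.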

Experiment [2] addresses Cytochrome P450 2C9 (Homo sapiens) (UniProt P11712). Description: Cytochrome P450 family 2 subfamily C member 9 (CYP2C9) small molecule antagonists: luciferase biochemical (cell-free) qHTS assay (AID 1645842; active means well fitted curve in the direction sought with a large enough effect in the repeat runs; an effect the other way counts as inactive or inconclusive; further: potency means the concentration at half of the fitted maximal effect; nearly all actives have a fitted effect of over 55% in size). A digest of the protocol: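 P450-Glo CYP2C9 system: proluciferin substrate with enzyme in mix containing 0.4% BSA, 10 min at room temperature, then NADPH regeneration solution added and incubated 1 h at 37C. Detection reagent stopped reaction; luminescence read after 20 min as RLU.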
In general terms: qHTS replaces the single test concentration by a dilution series.

Experiment [3] is described as follows: qHTS to identify inhibitors of the type 1 interferon - major histocompatibility complex class I in skeletal muscle: primary screen against the NCATS Mechanism Interrogation Plate v5.0 (MIPE) Libary (AID 1347411).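 Further: plate controls were vehicle for no effect and reference inhibitor for full effect; nearly all actives have a fitted effect of over 65% in size.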 The procedure, abridged: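 Luminescence from CRISPR HiBit-tagged endogenous HLA-B in human myoblasts reported MHC class I level after 24 h of IFN-beta (4 ng/ml) plus compound. Compounds ran as 11-point 1:3 series, top 46 uM final.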

Experiment [4] in a line: Primary qHTS for inhibitors of nuclear receptor binding SET domain protein 2 (NSD2) in an isogenic RCH-ACV NSD2 p.E1099K mutant (9B) (AID 1645876). Further: nearly all actives have a fitted effect of over 70% in size. Further: potency means the concentration at half of the fitted maximal effect.
For experiment [5], the target named is Phospholipid hydroperoxide glutathione peroxidase GPX4 (Homo sapiens) (UniProt P36969). Description: Primary qHTS Assay for Inhibitors of Recombinant Selenoprotein Glutathione Peroxidase 4 (GPX4) (AID 1845192). Further: series mostly up to about 50 µM; on the % scale 0 is the no-effect control and ±100 the full control effect; nearly all actives have a fitted effect of over 65% in size. As to conditions: outcome: dose series up to 50 µM unless noted. The procedure, abridged:
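Steps: GPX4 plus compound, 30 min RT; add GR/GSH/NADPH master mix; start with cumene hydroperoxide; read 340/450 nm fluorescence at 0 and 15 min. Finals were 200 nM GPX4, 1 mM GSH, 0.5 mM CHP, 0.5 mM NADPH, 100 nM GR.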

Experiment [6] can be described thus: qHTS drug screen for cell cycle checkpoint inhibitors in PARPi-resistant BRCA-mutant ovarian cancer cell lines. (AID 1963452; calls by dose curve). The conditions noted are these: PEO1/OlaR viability, CellTiter-Glo luminescence, 96 h, stronger effect = lower value. The procedure, abridged: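 PEO1, PEO4 and PEO1/OlaR ovarian cancer cells, 600 per well, exposed 96 h at 37C to a dilution series. Viability read by CellTiter-Glo luminescence, normalized to DMSO and empty wells; activity summarized as Z-AUC.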

Experiment [7] in a line: qHTS for Inhibitors of Ubiquitin-specific Protease USP2a Using CHOP2 as the Reporter: K633 Counterscreen (AID 652168). Further: series mostly up to about 57 µM; % of control where 0% means no effect. A digest of the protocol:
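Detection-system control: fluorescence of K48-linked DiUb-4IQF substrate (100 nM as added) tracked over time, Ex 525/Em 598, with pinned compounds and no enzyme, in pH 8 Tris buffer containing beta-mercaptoethanol and 0.05% Chaps.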

A short description of experiment [8]: qHTS for Inhibitors of Ubiquitin-specific Protease USP2a Using CHOP2 as the Reporter: Cytotox Assay (AID 652170).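 Further: HCT116 human colon cancer cells at 600 per well; series mostly up to about 46 µM; plate controls were DMSO-treated cells for no effect and wells without cells for full effect; nearly all actives have a fitted effect of over 70% in size.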 The procedure, abridged:
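Cytotoxicity read as ATP luminescence (CellTiter-Glo) after 72 hr compound treatment at 37 deg C. Cells: HCT116, 600/well in DMEM plus 10% FBS. Normalization between DMSO-treated cells and cell-free wells.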

Experiment [9] addresses Ubiquitin carboxyl-terminal hydrolase 2 (Homo sapiens) (UniProt O75604). Description: qHTS for Inhibitors of Ubiquitin-specific Protease USP2a Using CHOP2 as the Reporter: K484 Substrate (AID 652173).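 Further: cleavage of internally quenched K48 di-ubiquitin substrate measured as rising fluorescence over time; potency means the concentration at half of the fitted maximal effect; nearly all actives have a fitted effect of over 70% in size.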 As to conditions: USP2 cleavage of DiUb K48 IQF substrate, fluorescence. The procedure, abridged:
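Kinetic fluorescence (Ex 525/Em 598) tracked cleavage of an internally quenched K48 di-ubiquitin substrate, added as a 100 nM solution. The enzyme was added as a 5 nM USP2 solution before compound pinning, with no-enzyme controls. Buffer: Tris pH 8, beta-mercaptoethanol, CHAPS.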

Experiment [10] concerns the target Calcium and integrin-binding protein 1 (Homo sapiens) (UniProt Q99828). Description: Primary qHTS for Identification of Calcium Integrin Binding Protein 1 (CIB1) Competitor (AID 1508620).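 Further: GST tagged CIB1 binding a fluorescein labelled alphaIIb integrin peptide tracer; top concentration of the series differs between compounds; on the % scale 0 is the no-effect control and ±100 the full control effect.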 The procedure, abridged:
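Fluorescence polarization competition: GST-tagged CIB1 (1 uM final) preincubated with compound 15 min at room temperature, then FITC-labelled alphaIIb peptide (100 nM final) added. After 15 min at room temperature, polarization read at Ex 480/Em 540.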

Experiment [11] in a line: Primary qHTS for inhibitors of nuclear receptor binding SET domain protein 2 (NSD2) in an RCH-ACV wild type WT cells (2C) (AID 1645877). Further: nearly all actives have a fitted effect of over 70% in size. Further: potency means the concentration at half of the fitted maximal effect.
The target of experiment [12] is Cytochrome P450 1A2 (Homo sapiens) (UniProt P05177). Description: p450-cyp1a2 (AID 410; calls by dose curve; further: potency means the concentration at half of the fitted maximal effect). A digest of the protocol: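 Luminescent demethylation readout: Luciferin-ME (100uM, equal to Km) turned over by 20nM CYP1A2 for 60 min at room temperature after NADPH regeneration addition, following 10 min compound preincubation. Normalization used 57 uM furafylline as full inhibition.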

Experiment [13] addresses Glucocorticoid receptor (Homo sapiens) (UniProt P04150). Description: GR-GFP Redistribution (AID 450;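 active means compounds whose dose series gives a full or clear partial fitted curve of increased nuclear translocation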; further: potency means the concentration at half of the fitted maximal effect). As to conditions: U2OS GR-GFP nuclear translocation, laser cytometry, 2 h.
The target is the same in experiment [14]. Description: GR-EFC Redistribution (AID 451; calls by dose curve; further: potency means the concentration at half of the fitted maximal effect). As to conditions: CHO-K1 GR-EFC translocation, beta-gal luminescence, 2 h. The procedure, abridged:
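CHO-K1 cells expressing nuclear EA and GR-ED fragments of b-gal; compounds titrated up to 46 uM final, 2 h at 37 C. GR nuclear translocation read as complemented b-gal luminescence after 1 h RT detection.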

The target in experiment [15] is Mitogen-activated protein kinase 10 (Mus musculus) (UniProt Q61831). Description: JNK3 AlphaScreen Assay (AID 530; active means well fitted curve in either direction with a large enough effect, not every such curve was filed as active;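 further: kinase came from lysate of stimulated human HepG2 cells; signal reports phosphorylation of biotinylated GST-cJun 1-79 at Ser73 with 10 µM ATP; series mostly up to about 57 µM; on the % scale 0 is the no-effect control and ±100 the full control effect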). The procedure, abridged: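 Activity was read by AlphaScreen after JNK3-containing HepG2 lysate (cytokine pre-activated) phosphorylated biotinylated GST-cJun with 10 uM ATP at room temperature. Phospho-Ser73 cJun antibody with Protein-A acceptor beads provided detection.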
A general note: Bead proximity is the source of the signal in Alpha formats.

Experiment [16] has as its target 3',5'-cyclic-AMP phosphodiesterase 4B (Homo sapiens) (UniProt Q07343). Description: qHTS Assay for Inhibitors of PDE-IV (AID 607; active means well fitted activation curve with a large enough effect in the main read-out, with a control signal flat, not every such curve was filed as active; further: % of control where 0% means no effect). A digest of the protocol: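 HEK293 ACTOne cells with CNG channel (1000/well), endogenous PDE4; membrane potential dye, compounds up to 22.9 uM final. Fluorescence Ex 535/Em 590; RO 20-1724 (100 uM final) as reference.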
Experiment [17] has as its target Cytochrome P450 2C9 (Homo sapiens) (UniProt P11712). Description: qHTS Assay for Inhibitors and Substrates of Cytochrome P450 2C9 (AID 883). Further: potency means the concentration at half of the fitted maximal effect; nearly all actives have a fitted effect of over 60% in size. A digest of the protocol: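 Human CYP2C9 (10nM) with Luciferin-H at 100uM (its KM) in 25mM KPO4; compound preincubated 10 min at 37C, then NADPH regeneration for 60 min at 37C. Luciferin read by luminescence after detection reagent; normalized to 57uM sulphaphenazole as full inhibition.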

Experiment [18] has as its target Cytochrome P450 3A4 (Homo sapiens) (UniProt P08684). Description: qHTS Assay for Activators of Cytochrome P450 3A4 (AID 885). Further: nearly all actives have a fitted effect of over 65% in size. A digest of the protocol: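 Human CYP3A4 dealkylates Luciferin-PPXE to luciferin, which luciferase detection converts to light. Substrate was at its KM (25uM), buffer 200mM KPO4, reaction 60 min at RT.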
The target of experiment [19] is Cytochrome P450 2C19 (Homo sapiens) (UniProt P33261). Description: qHTS Assay for Inhibitors and Substrates of Cytochrome P450 2C19 (AID 899). Further: potency means the concentration at half of the fitted maximal effect; nearly all actives have a fitted effect of over 60% in size. A digest of the protocol:
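5 nM human CYP2C19 with 10uM Luciferin-H EGE (at KM) in 50mM KPO4, compound preincubated 10 min at 37C, then NADPH regeneration for 60 min at 37C. Luciferin read by luminescence after detection reagent; normalized to 57uM ketoconazole as full inhibition.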

Experiment [20] addresses DNA dC->dU-editing enzyme APOBEC-3G (Homo sapiens) (UniProt Q9HC16). Description: qHTS for inhibitors of Vif-A3G interactions: Validation (AID 588379). Further: 0% is about no effect. A digest of the protocol: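 Yellow fluorescence (Ex 488, Em 500-530) of Vif-coexpressing HeLa A3G-eYFP cells, scanned by Acumen cytometer, reports blocked A3G degradation. Cells plated at 700/well overnight at 37 deg C before compound addition, then a further overnight compound incubation at 37 deg C.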

Experiment [21] has as its system Zika virus NS2B-NS3 protease. Description: Primary screen GU AMC qHTS for Zika virus inhibitors (AID 1347154). A digest of the protocol:
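Unlinked Zika NS2B hydrophilic domain–NS3 protease complex at 25 nM in 10 mM Tris-HCl pH 8.0, 0.01% Tween 20, with an AMC peptide substrate. Fluorescence change (340/450 nm) over 15 min at room temperature, normalized to controls, fitted to 4-parameter Hill.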

Experiment [22] can be described thus: Primary qHTS for small molecule stabilizers of the endoplasmic reticulum resident proteome: Secreted ER Calcium Modulated Protein (SERCaMP) assay (AID 1508630). Further: on the % scale 0 is the no-effect control and ±100 the full control effect. A digest of the protocol: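 The SH-SY5Y reporter protocol was run at 3 concentrations up to 38.3 uM (primary) or 11 concentrations (follow-up): 16 h compound, 100 nM thapsigargin for 4 h, then extracellular luciferase luminescence.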

In experiment [23] the target is Glutathione peroxidase 1 (Homo sapiens) (UniProt P07203). Description: Primary qHTS Assay for Inhibitors of Recombinant Selenoprotein Glutathione Peroxidase 1 (GPX1) (AID 1845191). The procedure, abridged: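 GR-coupled readout: NADPH consumption tracked by fluorescence, ex 340/em 450 nm, at t=0 and after 15 min at RT. Final mix 10 nM GPX1, 1 mM GSH, 0.5 mM CHP, 0.5 mM NADPH, 100 nM GR, 0.01% BSA, following 30 min enzyme–compound preincubation.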

Records with an inconclusive call do not appear. Calls of active or inactive are those of the source. Unless noted, the call rests on the fitted dose curve; in most records, active means well fitted curve in the direction sought with a large enough effect; inconclusive means small, poorly fitted or top-dose-only effect, or another doubt; inactive means no such curve, though single readings can be large; an effect the other way counts as inactive or inconclusive.

Glucocorticoid receptor (Homo sapiens), sequence (P04150 whole entry, looked up): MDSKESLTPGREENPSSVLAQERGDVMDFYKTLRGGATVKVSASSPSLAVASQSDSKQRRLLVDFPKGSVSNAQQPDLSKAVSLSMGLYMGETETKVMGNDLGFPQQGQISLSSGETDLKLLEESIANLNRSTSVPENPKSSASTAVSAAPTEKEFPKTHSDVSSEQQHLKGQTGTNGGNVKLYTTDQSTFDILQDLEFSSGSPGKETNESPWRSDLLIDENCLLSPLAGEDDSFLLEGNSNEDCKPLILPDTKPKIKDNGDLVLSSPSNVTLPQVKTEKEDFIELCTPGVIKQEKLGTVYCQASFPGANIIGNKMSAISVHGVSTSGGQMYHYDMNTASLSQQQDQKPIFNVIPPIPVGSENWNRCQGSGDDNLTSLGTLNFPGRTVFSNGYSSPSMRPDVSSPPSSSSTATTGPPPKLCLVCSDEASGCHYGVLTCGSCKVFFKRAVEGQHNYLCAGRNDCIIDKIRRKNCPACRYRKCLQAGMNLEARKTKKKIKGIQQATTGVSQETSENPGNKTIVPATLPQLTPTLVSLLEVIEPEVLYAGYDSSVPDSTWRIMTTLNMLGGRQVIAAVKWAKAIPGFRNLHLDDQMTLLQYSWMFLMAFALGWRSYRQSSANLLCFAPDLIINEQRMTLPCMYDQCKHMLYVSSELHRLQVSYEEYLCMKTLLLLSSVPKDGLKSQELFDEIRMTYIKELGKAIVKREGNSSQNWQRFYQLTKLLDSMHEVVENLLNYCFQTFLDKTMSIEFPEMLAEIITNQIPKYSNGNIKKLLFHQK
Cytochrome P450 2C9 (Homo sapiens), sequence (P11712 whole entry, looked up): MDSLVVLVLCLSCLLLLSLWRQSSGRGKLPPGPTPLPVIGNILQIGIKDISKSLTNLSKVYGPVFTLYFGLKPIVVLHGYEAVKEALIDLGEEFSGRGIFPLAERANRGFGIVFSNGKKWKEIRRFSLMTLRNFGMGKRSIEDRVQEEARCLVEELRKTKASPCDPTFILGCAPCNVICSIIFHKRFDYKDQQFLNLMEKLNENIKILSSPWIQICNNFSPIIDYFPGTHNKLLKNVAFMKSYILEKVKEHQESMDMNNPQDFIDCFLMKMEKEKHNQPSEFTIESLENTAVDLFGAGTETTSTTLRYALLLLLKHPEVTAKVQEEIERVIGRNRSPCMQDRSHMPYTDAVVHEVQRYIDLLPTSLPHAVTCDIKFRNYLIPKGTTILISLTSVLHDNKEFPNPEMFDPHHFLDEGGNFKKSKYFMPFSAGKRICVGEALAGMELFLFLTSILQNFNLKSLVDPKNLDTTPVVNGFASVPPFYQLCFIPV
Cytochrome P450 2C19 (Homo sapiens), sequence (P33261 whole entry, looked up): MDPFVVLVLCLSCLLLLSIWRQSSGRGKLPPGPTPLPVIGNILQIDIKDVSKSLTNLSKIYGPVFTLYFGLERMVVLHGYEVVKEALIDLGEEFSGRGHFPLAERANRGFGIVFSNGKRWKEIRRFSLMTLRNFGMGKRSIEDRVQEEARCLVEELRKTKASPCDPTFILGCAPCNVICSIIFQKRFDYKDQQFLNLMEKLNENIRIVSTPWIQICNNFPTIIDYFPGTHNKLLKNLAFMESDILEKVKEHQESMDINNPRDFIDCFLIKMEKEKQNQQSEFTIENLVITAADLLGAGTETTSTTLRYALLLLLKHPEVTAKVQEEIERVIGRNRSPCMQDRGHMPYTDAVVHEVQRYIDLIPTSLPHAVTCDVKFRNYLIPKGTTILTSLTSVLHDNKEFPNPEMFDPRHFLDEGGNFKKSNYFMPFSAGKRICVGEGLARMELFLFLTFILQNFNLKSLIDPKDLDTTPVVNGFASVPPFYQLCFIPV
Cytochrome P450 1A2 (Homo sapiens), sequence (P05177 whole entry, looked up): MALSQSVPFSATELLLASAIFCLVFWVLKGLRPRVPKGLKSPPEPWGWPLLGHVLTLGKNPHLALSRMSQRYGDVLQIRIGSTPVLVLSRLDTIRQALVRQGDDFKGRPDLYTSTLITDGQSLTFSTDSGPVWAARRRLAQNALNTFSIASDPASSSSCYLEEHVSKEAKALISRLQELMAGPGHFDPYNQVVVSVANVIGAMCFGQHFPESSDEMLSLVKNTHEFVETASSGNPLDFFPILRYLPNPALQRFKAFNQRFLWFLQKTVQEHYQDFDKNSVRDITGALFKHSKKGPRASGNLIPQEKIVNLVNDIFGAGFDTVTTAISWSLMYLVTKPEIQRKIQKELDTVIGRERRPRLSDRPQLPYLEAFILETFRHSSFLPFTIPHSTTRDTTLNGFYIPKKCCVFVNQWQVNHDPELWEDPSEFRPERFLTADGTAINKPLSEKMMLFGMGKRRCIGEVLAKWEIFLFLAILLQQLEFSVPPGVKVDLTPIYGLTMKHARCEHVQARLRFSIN
Glutathione peroxidase 1 (Homo sapiens), sequence (P07203 whole entry, looked up): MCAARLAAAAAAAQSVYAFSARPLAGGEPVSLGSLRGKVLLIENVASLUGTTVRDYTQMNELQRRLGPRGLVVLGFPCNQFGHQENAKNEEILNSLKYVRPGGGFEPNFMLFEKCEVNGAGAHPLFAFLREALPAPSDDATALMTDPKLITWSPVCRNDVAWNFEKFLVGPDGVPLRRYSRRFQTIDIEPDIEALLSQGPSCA
Calcium and integrin-binding protein 1 (Homo sapiens), sequence (Q99828 whole entry, looked up): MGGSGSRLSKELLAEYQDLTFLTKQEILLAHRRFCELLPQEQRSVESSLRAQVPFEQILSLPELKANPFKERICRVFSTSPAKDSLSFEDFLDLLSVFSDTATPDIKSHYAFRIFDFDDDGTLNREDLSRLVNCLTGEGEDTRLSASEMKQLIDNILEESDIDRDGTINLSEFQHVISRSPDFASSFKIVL
Ubiquitin carboxyl-terminal hydrolase 2 (Homo sapiens), sequence (O75604 whole entry, looked up): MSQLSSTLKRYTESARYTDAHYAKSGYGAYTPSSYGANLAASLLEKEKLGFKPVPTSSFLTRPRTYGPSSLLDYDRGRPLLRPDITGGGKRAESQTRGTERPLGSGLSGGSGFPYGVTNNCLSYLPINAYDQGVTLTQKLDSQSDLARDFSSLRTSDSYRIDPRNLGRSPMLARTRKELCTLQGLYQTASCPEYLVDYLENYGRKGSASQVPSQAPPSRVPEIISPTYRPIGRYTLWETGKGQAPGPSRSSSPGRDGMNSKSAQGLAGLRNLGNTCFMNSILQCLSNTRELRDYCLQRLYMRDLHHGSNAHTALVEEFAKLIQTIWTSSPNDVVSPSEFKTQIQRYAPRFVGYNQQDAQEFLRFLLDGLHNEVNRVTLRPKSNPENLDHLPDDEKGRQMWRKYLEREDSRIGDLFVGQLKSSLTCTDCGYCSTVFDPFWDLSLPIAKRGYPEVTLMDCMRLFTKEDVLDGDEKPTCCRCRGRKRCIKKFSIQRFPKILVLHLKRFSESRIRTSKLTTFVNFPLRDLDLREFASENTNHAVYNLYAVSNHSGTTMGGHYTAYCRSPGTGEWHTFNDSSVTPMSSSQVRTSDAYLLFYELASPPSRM
3',5'-cyclic-AMP phosphodiesterase 4B (Homo sapiens), sequence (Q07343 whole entry, looked up): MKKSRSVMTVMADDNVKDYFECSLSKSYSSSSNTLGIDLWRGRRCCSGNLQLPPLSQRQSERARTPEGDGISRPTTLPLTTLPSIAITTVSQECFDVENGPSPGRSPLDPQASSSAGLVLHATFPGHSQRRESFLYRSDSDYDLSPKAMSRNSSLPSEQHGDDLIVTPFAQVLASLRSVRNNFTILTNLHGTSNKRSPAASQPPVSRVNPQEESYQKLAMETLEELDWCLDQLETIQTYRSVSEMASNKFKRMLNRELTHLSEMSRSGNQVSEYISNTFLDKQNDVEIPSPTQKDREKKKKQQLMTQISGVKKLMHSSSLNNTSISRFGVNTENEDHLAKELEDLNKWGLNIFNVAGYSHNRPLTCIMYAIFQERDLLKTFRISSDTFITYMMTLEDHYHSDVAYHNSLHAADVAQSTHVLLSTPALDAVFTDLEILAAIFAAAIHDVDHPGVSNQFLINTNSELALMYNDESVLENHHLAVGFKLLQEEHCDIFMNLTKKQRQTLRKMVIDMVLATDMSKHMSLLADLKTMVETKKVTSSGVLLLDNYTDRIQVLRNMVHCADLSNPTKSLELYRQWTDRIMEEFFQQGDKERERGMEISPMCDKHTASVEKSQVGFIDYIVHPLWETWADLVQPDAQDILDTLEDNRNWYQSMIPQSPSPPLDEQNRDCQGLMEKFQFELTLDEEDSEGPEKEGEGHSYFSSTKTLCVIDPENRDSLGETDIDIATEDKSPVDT
Cytochrome P450 3A4 (Homo sapiens), sequence (P08684 whole entry, looked up): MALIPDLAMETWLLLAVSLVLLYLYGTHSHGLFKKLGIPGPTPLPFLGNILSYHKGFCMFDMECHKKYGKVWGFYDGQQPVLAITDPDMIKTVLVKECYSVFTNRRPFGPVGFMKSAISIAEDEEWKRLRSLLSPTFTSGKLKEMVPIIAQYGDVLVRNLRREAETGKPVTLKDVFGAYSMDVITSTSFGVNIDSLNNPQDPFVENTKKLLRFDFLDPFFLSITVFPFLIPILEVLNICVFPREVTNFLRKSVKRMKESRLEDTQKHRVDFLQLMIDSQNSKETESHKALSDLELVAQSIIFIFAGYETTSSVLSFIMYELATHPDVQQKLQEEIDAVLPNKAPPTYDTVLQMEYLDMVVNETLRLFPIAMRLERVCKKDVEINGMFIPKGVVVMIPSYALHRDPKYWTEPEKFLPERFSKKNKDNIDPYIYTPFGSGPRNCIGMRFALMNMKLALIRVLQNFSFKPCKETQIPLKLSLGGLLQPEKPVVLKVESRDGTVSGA
Phospholipid hydroperoxide glutathione peroxidase GPX4 (Homo sapiens), sequence (P36969 whole entry, looked up): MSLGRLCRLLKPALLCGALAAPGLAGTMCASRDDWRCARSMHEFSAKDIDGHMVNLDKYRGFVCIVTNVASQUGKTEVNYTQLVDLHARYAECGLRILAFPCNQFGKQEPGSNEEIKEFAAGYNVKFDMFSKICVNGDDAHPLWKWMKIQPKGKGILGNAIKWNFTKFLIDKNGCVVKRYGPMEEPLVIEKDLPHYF

`CC1CN(CC(=O)Nc2ccc3c(c2)Cc2cccc(-c4cc(=O)cc(N5CCOCC5)o4)c2S3)CC(C)O1` (stereo not drawn): the Potency result in experiment [1] is “inactive”. In addition, the Potency in experiment [2] is 2680 nM (active).

For `CN(CCO)C1CCN(c2ccc(Nc3ncc4c5ccnc(F)c5n(C5CCCC5)c4n3)nc2)CC1`, the results for the Potency in experiment [1] and in experiment [4] were 11200 nM (active) and 574 nM (active), respectively. The Potency entry in experiment [3] and in experiment [5] was “inactive” each time. In addition, the values for the Z-AUC in experiment [6], in experiment [6] (measured here: PEO1 parental Z-AUC) and in experiment [6] (measured here: PEO4 Z-AUC) were -1.43 (inactive), -0.563 and -1, respectively.

Take `COc1cc(Br)c(C[N+]2(CCOCCC3CCC4CC3C4(C)C)CCOCC2)cc1OC` (stereo not drawn): the Potency entry in [1] was “inactive”.

In the case of `O=C(Nc1ccc(S(=O)(=O)Nc2nccs2)cc1)c1cc(-c2ccccc2)nc2ccccc12`, the result in experiment [7], in experiment [8] and in experiment [10] was inactive. The Potency in experiment [9] was 1370 nM (active). Further, in experiment [1], the Potency entry is “inactive”.

Consider `O=C1/C(=C/c2ccc(O)c(O)c2)Oc2ccccc21`, for which the Potency entry in [1] is “inactive”. Also, the Potency in experiment [4] is 1840 nM (active); in experiment [11], 2060 nM (active).

In the case of `Nc1[nH]nc2nc3ccccc3nc12`, the Potency in experiment [12] is 316 nM (active); in [13], > 46000 nM (inactive); in experiment [14] it was > 46000 nM (inactive); in experiment [17] it was 2000 nM (active); in experiment [19] it was 631 nM (active). The Potency result in [15], in [16], in [18], in experiment [20], in [1] and in experiment [21] was “inactive” in each case. The Potency result in experiment [22], in [4], in experiment [11] and in [23] was “inactive” throughout.
